From PubChem
In the library only some 9.1% were active in any assay of this set; here they are far more common.
mHtt clearance: compounds clearing mutant huntingtin protein. HeLa Exon1htt(103Q)mCFP, aggregate imaging; zero = plate's median compound well. inhibition, % at 1.5 µM. 47,000 tested, 0.42% active. AID 853;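 active = inhibition of aggregate fluorescence above about 70%, also judged a hit by eye on the cell image, limit read from the data, passing the limit was not always enough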;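 also: cells exposed to compound for three days before fixation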
M1 antagonist: blocks the rat M1 muscarinic receptor response to acetylcholine; P08482; CHO-M1 cells, Fluo-4 calcium, ACh EC80 antagonist mode; hits give low values; B-score at 10 µM; 64,000 tested, 3.4% active; AID 628;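 active = calcium fluorescence response, raw or row-and-column corrected B-score, differing from the plate sample mean either way at a set confidence level, mostly lower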
D1 mod: allosteric modulators of human D1 dopamine receptor | B-score at 10 µM | P21728 | HEK293 D1, CRE-luciferase, dopamine EC30 potentiation; actives deviate in either direction | AID 641 | 58,000 tested, 5.9% active;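 active = luminescence count or its row- and column-corrected plate score outside the 99.7% band of the plate's sample wells, on either side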
Target sequence (P21728 whole entry, looked up): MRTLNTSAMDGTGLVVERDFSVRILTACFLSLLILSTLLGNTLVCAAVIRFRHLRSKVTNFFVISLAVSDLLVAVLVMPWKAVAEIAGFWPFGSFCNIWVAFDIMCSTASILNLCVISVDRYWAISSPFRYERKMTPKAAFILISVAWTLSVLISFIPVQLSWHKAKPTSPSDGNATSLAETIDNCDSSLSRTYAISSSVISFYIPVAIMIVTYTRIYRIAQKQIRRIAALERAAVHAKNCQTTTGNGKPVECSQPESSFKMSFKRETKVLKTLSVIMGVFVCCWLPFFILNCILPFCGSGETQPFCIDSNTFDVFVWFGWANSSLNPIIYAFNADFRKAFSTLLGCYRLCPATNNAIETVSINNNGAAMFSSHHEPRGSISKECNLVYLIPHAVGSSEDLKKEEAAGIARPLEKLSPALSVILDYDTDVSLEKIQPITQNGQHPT
M1 ag: agonists of M1 muscarinic receptor; CHO-M1 cells, Fluo-4 calcium fluorescence, agonist mode; hits give high values; B-score at 10 µM; 64,000 tested, 3% active; AID 626;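 active = fluorescence rise, raw or as B-score row- and column-corrected plate score, outside the 99.7% band of its plate's samples, either direction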
M1 antag conf: M1 muscarinic receptor (rat) antagonism, confirmed. shares compounds with M1 antagonist. CHO-M1 cells, Fluo-4 calcium, ACh EC80 antagonism; hits give low values. calcium response (max-min fluorescence) at 10 µM. 1,700 tested, 43% active. AID 677;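 active = calcium response below the same-plate mean of wells given acetylcholine alone at its 80%-effect dose, minus 3 SD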;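 also: raw fluorescence intensity difference in arbitrary instrument units and not normalized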
mGluR4 antag: mGluR4 (human) activity, M1 antagonist secondary assay | CHO-mGluR4 calcium flux, Fluo-4 fluorescence, glutamate EC80; hits give low values | AID 678 | fluorescence response (max-min) at 10 µM | shares compounds with M1 antagonist | 1,700 tested, 0.9% active;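 active = fluorescence response below the plate's average for near-maximal glutamate wells, less 3 SD of those wells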;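 also: raw unnormalized fluorescence span taken in the window right after glutamate addition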
* hit, by the source's call; . = no result given.

SMILES | mHtt clearance | M1 antagonist | D1 mod | M1 ag | M1 antag conf | mGluR4 antag
CCn1c(SCC(=O)Nc2nc3ccc(OC)cc3s2)nc2c1c(=O)n(C)c(=O)n2C | . | -0.448 | 1.5 | 1.41 | . | .
CCC(=O)c1ccc(N2CCN(C(=O)Cc3ccccc3)CC2)c(F)c1 | . | -0.568 | 0.944 | 0 | . | .
C=CCn1c(SCc2c(C)noc2C)nc2sc3c(c2c1=O)CCCCC3 | . | 0.58 | 1.22 | -0.858 | . | .
O=C(NCc1ccco1)C1CCN(c2nnc(-n3cccc3)s2)CC1 | . | -0.387 | . | 0.46 | . | .
c1ccc(Cn2c(SCc3cn4cccnc4n3)nnc2-c2ccco2)cc1 | 32.9 | -0.176 | 0.396 | -0.137 | . | .
Cc1ccc(SCC(=O)NC(=O)NCc2ccco2)cc1C | -47.7 | . | . | . | . | .
Cc1cc(C(=O)CSc2nnnn2C)c(C)n1CCc1ccc(F)cc1 | . | -2.13* | . | -0.918 | 644 | 231
Cc1c(C(=O)NCc2cccnc2)oc2ccc(S(=O)(=O)N3CCCCCC3)cc12 | . | -1.64* | -0.524 | -0.733 | 617 | 268
Cn1c(=O)oc2cc(S(=O)(=O)NCc3ccco3)ccc21 | 11.8 | -3.37* | 0.78 | 0.0178 | 690 | 237
O=C(CCc1ccc(S(=O)(=O)N2CCOCC2)cc1)N1CCN(Cc2ccc3c(c2)OCO3)CC1 | -8.1 | . | . | . | . | .
Cc1cc(C)n(-c2nncn2/N=C/c2ccccc2F)n1 | 43.3 | -3.33* | -0.142 | -1 | 576 | 233
Cc1cccn2c(=O)c3cc(C(N)=S)c(=N)n(CCCOC(C)C)c3nc12 | -45.1 | -3.32* | . | 1.98 | 560 | 211
CCc1nc2c(sc3nc(N4CCOCC4)c4c(c32)CC(C)(C)OC4)c(=O)o1 | . | 0.82 | . | -0.29 | . | .
CCN1C=C(Cc2cccs2)C2=C(C1)C(c1cccs1)C(C#N)=C(N)O2 (configuration not stated) | 28.1 | -3.84* | -1.8 | 2.78 | 514 | 170*
Cc1ccc(S(=O)(=O)Nc2ccc3c(c2)nc(CN2CCCC2)n3C)cc1 | -8.5 | . | . | . | . | .
Cc1cc(C(C)(C)C)cc(C)c1CC1=NCCN1 | . | -8.41* | -0.171 | -0.0122 | 412* | 244
C=CCOC(=O)Nc1ccc(Cl)cc1NC(=O)OCC=C | 47.7 | -3.79* | -0.641 | 2.09 | 674 | 272
CC(=O)N1CCc2cc(S(=O)(=O)NC3CCCc4ccccc43)ccc21 (configuration not stated) | -30.7 | 0.00463 | . | 0.881 | . | .
CCOC(=O)C1CCCN(c2c(NCCCN(CC)c3cccc(C)c3)c(=O)c2=O)C1 (configuration not stated) | . | -5.23* | . | -0.0269 | 566 | 225
COc1ccc(N2C(=O)CSC23C(=O)N2CCCc4cccc3c42)cc1 (configuration not stated) | -5.2 | -16.9* | -0.254 | -0.226 | 28.3* | 212
O=C(NC1CCN(Cc2ccccc2)CC1)C1CCN(c2nnc(-n3cccc3)s2)CC1 | . | -1.35* | -0.944 | -0.655 | 278* | 241
CCN1CCN(C(=O)CSCc2nc(-c3ccc(OC)c(OC)c3)oc2C)CC1 | . | -0.261 | 0.0559 | -0.321 | . | .
Nc1nc(N2CCCCC2)nc2ccccc12 | -57.5 | -5.88* | -1.99 | -0.0687 | 286* | 268
CC1CCN(CCc2nc3cc(NC(=O)NC4CCCCC4)ccc3n2C)CC1 | 25.7 | . | . | . | . | .
CN(CC(CC(=O)Nc1nncs1)c1ccccc1)S(=O)(=O)c1ccc(Br)cc1 (configuration not stated) | -3.7 | . | . | . | . | .
SMILES | mHtt clearance | M1 antagonist | D1 mod | M1 ag | M1 antag conf | mGluR4 antag
Cc1sc2ncnc(NCC(c3ccco3)N(C)C)c2c1C (configuration not stated) | -56.2 | -21.4* | 0.0223 | -0.81 | 582 | 245
Cc1cc(C)n(S(=O)(=O)c2ccc(C(C)(C)C)cc2)n1 | 2.9 | -8.7* | 0.543 | -0.109 | 19.6* | 246
O=C(OCC#CCSc1nnc(-c2cccc3ccccc23)o1)c1ccco1 | -2.0 | . | . | . | . | .
Cc1ccc(-n2c(C)cc(C(=O)CSc3nnnn3C)c2C)cc1 | 9.6 | -1.76* | . | -0.193 | 574 | 222
CCOCCCn1c(=S)[nH]c2cc(C(=O)NCCN(CC)CC)ccc2c1=O | -48.9 | -8.78* | 0.119 | 0.117 | 538 | 204
O=C(Nc1cccc(Cl)c1)NC1CCCCC1 | 58.3 | -2.21* | 0.1 | -1.77 | 630 | 223
CC(C)(C)c1ccc(OCC(O)CS(=O)(=O)c2ccccn2)cc1 (configuration not stated) | . | -1.83* | 1.92 | -0.427 | 660 | 262
NCCCCCc1nnc(SCc2cccc(Cl)c2)o1 | -11.7 | -5.2* | -1.61 | -0.349 | 415* | 282
